From PubChem BioAssay AID598 (SRMLSC, 2007)
Hit rate of the full screen: of about 85,000 compounds, about 5,100 (6%) were called active.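 How the source made its calls: active means viability at or below 40%; inactive means viability above 40%.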 Only a selection was taken, and actives are over-represented in it overall.

Assay: H69AR cell viability reduction – human, 86K library, primary screen (AID 598);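 further: multidrug resistant small cell line overexpressing MRP-1 efflux transporter; 100% = mean luminescence of untreated control wells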
Conditions: H69AR lung tumor viability, ATP luminescence, 72 h; at 10 µM; active compounds read low

Row | SMILES | viability
1 | Cc1cccc(-n2ncc3c(N4CCc5ccccc54)ncnc32)c1 | 33.3% (active)
2 | COc1ccc(C2C(C#N)=C(/N=C/N3CCOCC3)OC3=C2C(=O)CC(C)(C)C3)cc1OC (centres undefined) | 96.7% (inactive)
3 | Cc1cccc(-n2nc3c(c2NC(=O)c2ccc(Br)o2)CSC3)c1C | 59.7% (inactive)
4 | O=C(c1ccco1)N1CCN(C(=O)C2CCCN(S(=O)(=O)c3cccc4nsnc34)C2)CC1 (centres undefined) | 91.1% (inactive)
5 | C=C(C)CSc1nnc(-c2ccc(C)cc2)n1N | 99.4% (inactive)
6 | O=C(CSc1nnc(-c2ccco2)n1-c1ccccc1)NCCc1ccccc1 | 82% (inactive)
7 | COCCOC(=O)C1=C(C)NC(=O)CC1c1cc2c(cc1Br)OCO2 (centres undefined) | 97.1% (inactive)
8 | CC(C)OC(=O)CN1C(=O)C(=O)c2ccccc21 | 13.1% (active)
9 | O=C(Nc1ccc(F)c(Cl)c1)C1CCN(S(=O)(=O)c2cccnc2)CC1 | 71.8% (inactive)
10 | CCOC(=O)c1ccc2c(c1)nc(C)n2CC | 113% (inactive)
11 | Cn1nc(-c2ccccc2)c(CSc2cccc(Cl)c2)c1Cl | 22% (active)
12 | Cc1ccc(NC(=O)N2CCC(c3nc4c(nnn4Cc4c(F)cccc4Cl)c(=O)[nH]3)CC2)cc1 | 67.6% (inactive)
13 | Cc1cccc(C2c3c(n(C)c(=O)n(C)c3=O)N=C3c4ccccc4C(=O)C32)c1 (centres undefined) | 4.39% (active)
14 | CCOC(=O)c1c(NC(C)=O)sc2c(O)c(Br)ccc12 | 94.9% (inactive)
15 | COc1ccc(-c2nnc(SC(C)C#N)o2)cc1 (centres undefined) | 86.7% (inactive)
16 | C=CCc1ccc(OCCOc2cccc(/C=N/n3cnnc3)c2)c(OC)c1 | 80.3% (inactive)
17 | CCOCCCNC(=O)C(NC(=O)CNC(=O)c1ccccc1)c1ccc(C)cc1 (centres undefined) | 101% (inactive)
18 | CC(C)n1c(-c2cccs2)nc2ccccc21 | 89.8% (inactive)
19 | C/C(=N\NC(=O)c1nc(C)cc(C)n1)c1ccccc1 | 99.7% (inactive)
20 | O=C1c2ccccc2S(=O)(=O)N1CC(O)Cn1c2ccccc2c2ccccc21 (centres undefined) | 92.4% (inactive)
21 | Cc1cccc(C(=O)N2CCCN(C(=O)c3cccc(C)c3)CC2)c1 | 94.6% (inactive)
22 | FC(F)(F)c1nnc2ccc(N3CCN(c4ccccc4)CC3)nn12 | 92.5% (inactive)
23 | COC(=O)c1oc2ccc(Br)cc2c1NC(C)=O | 95% (inactive)
24 | O=C(Nc1c(-c2ccccc2)nc2c(Br)cc(Br)cn12)c1ccco1 | 29.5% (active)
25 | COc1ccc(C2CC(c3ccc(C)cc3)Nc3ncnn32)cc1 (centres undefined) | 91.5% (inactive)

Row | SMILES | viability
26 | Cc1ccc(C(C(=O)NC2CCCC2)N(Cc2ccco2)C(=O)CCC(=O)Nc2ccccn2)cc1 (centres undefined) | 69.7% (inactive)
27 | C=CCn1c(SCc2c(C)noc2C)nc2sc3c(c2c1=O)CCC(C)C3 (centres undefined) | 29.4% (active)
28 | Cc1ccc(OC(=O)c2ccccc2C(=O)OCC(F)(F)C(F)F)cc1 | 99.1% (inactive)
29 | Nc1ccc(Nc2ccccc2)cc1 | 15.3% (active)
30 | Cn1c(C(=O)NCCN2CCc3ccccc3C2)cc2c(=O)[nH]c3ccccc3c21 | 61.7% (inactive)
31 | O=C(Nc1ccc(Br)cc1)c1cccc(NC(=O)C2C3CC4OC(=O)C2C4C3)c1 (centres undefined) | 79.9% (inactive)
32 | CCn1c(SCC(=O)NCC2CCCO2)nc2cc(S(=O)(=O)N3CCCCC3)ccc21 (centres undefined) | 96.9% (inactive)
33 | Cc1cc(=O)oc2cc(OCC3CC(c4ccccc4Cl)=NO3)ccc12 (centres undefined) | 27.1% (active)
34 | Cc1ccc(S(=O)(=O)N(C)C2(C)CCS(=O)(=O)C2)cc1 (centres undefined) | 109% (inactive)
35 | COc1ccc(S(=O)(=O)N2CCC(C(=O)N3CCc4ccccc4C3)CC2)cc1OC | 88.7% (inactive)
36 | Cc1ccc2cc(CCNC(=O)c3c(-c4ccccc4Cl)noc3C)c(=O)[nH]c2c1 | 86.2% (inactive)
37 | O=C(c1ccc(Cl)cc1)c1ccc(OCC(O)CN2CCCCC2)cc1 (centres undefined) | 64.1% (inactive)
38 | Cc1cccc(N2C(=O)c3cccnc3C2=O)c1 | 92.3% (inactive)
39 | CC1=CC(C)(C)NC(=S)N1c1ccccc1 | 98.5% (inactive)
40 | Cc1nnc(OCC(=O)NCCC2=CCCCC2)c2ccccc12 | 101% (inactive)
41 | COc1ccc(C)c(Cn2c(-c3nonc3N)nc3ccccc32)c1 | 21% (active)
42 | N#Cc1ccc(CSc2nnc(-c3ccccn3)n2-c2ccc(Cl)cc2)cc1 | 62% (inactive)
43 | Cc1c(NC(=O)CSc2cccc3cccnc23)c(=O)n(-c2ccccc2)n1C | 0.71% (active)
44 | O=C(CCN1c2ccccc2Sc2ccccc21)Nc1ccccc1 | 70.8% (inactive)
45 | Cc1ccc(S(=O)(=O)NCCN2CCOCC2)cc1C | 100% (inactive)
46 | CC(C)C(=O)Nc1ccc2c(c1)oc1ccccc12 | 55.1% (inactive)
47 | FC(F)(F)c1cnc(Oc2ccccc2-c2nnc(-c3ccc(Cl)cc3)o2)c(Cl)c1 | 92.2% (inactive)
48 | CCOC(=O)C1CCN(C(=O)COc2cc(C)c(Br)c(C)c2)CC1 | 35.3% (active)
49 | Cc1ccc(CCN2CC(C(=O)O)CC2=O)cc1 (centres undefined) | 91.7% (inactive)
